Source: the supplement of paper PMC6555819

Key:
Experiment in all cases: PBM binding z-score (relative to random genomic background probes); higher = stronger binding; sequences stand for … in GC…GCGATTGACAGCGTAGAATGAAGG
[1] = system: FXR:RXRa (NR concentration 270 nM, RXRa partner concentration 90 nM)
Procedure, shortened: (§1)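 The probes on custom Agilent 4×180K protein-binding microarrays were double-stranded, with 34-nt variable regions bearing direct-repeat seeds, single-nucleotide variants, half-site ablations and random human genomic background sequences. Incubation lasted 1 h with ligand-free nuclear receptor dimers in PBS pH 7.4, 2% milk, 0.02% Triton X-100, 1 mM DTT, 0.2 mg/mL BSA and 0.4 mg/ml salmon testes DNA. Antibodies against each partner (one per run) detected bound dimers, and fluorescence scans were regression-normalized. Binding z-scores take the random background probes as reference.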

[2] = system: LXRa:RXRa (NR concentration 270 nM, RXRa partner concentration 90 nM)
Procedure, shortened: as §1

[3] = system: LXRa homodimer (NR concentration 270 nM)
Procedure, shortened: as §1

[4] = system: LXRb:RXRa (NR concentration 270 nM, RXRa partner concentration 90 nM)
Procedure, shortened: as §1

[5] = system: LXRb homodimer (NR concentration 270 nM)
Procedure, shortened: as §1

[6] = system: PPARa:RXRa (NR concentration 270 nM, RXRa partner concentration 90 nM)
Procedure, shortened: as §1

[7] = system: PPARg:RXRa (NR concentration 180 nM, RXRa partner concentration 90 nM)
Procedure, shortened: as §1

[8] = system: PPARg:RXRa 270nM:90nM, anti-RXR (NR concentration 270 nM, RXRa partner concentration 90 nM)
Procedure, shortened: as §1

[9] = system: PPARg:RXRa 30nM:10nM, anti-RXR (NR concentration 30 nM, RXRa partner concentration 10 nM)
Procedure, shortened: as §1

[10] = system: PPARg:RXRa 90nM:30nM, anti-RXR (NR concentration 90 nM, RXRa partner concentration 30 nM)
Procedure, shortened: as §1

Sequence | PBM binding z-score [1] | PBM binding z-score [2] | PBM binding z-score [3] | PBM binding z-score [4] | PBM binding z-score [5] | PBM binding z-score [6] | PBM binding z-score [7] | PBM binding z-score [8] | PBM binding z-score [9] | PBM binding z-score [10]
ACTTACGGGTCAACGAGGTTATAGAACGCGTATA | 6.52 | 5.29 | 0.693 | 4.56 | 0.433 | 5.87 | 5.23 | 5.55 | 2.2 | 4.21
TATACAGGGTCAAAGGCCCGAGTACGAATGTCGA | 6.5 | 6.07 | 1.91 | 4.39 | 2 | 5.84 | 6.14 | 6.28 | 2.84 | 5.12
TCTTGAAGATCAGCAGGTTAAGAAAGCTGGCCAA | 0.211 | 0.582 | -0.541 | 0.285 | -0.955 | 0.856 | -0.581 | 1.44 | 2.86 | 2.07
GGAACGAGGGCCAAGTTGATAGCATCTGTCGACG | -0.236 | -0.341 | -0.454 | -0.778 | -0.949 | 0.213 | 0.734 | 1.4 | 0.144 | 0.913
ACTAACGGGTCAACGAGGTTATAGCACGCGTATA | 6.32 | 4.49 | 0.715 | 3.82 | 0.313 | 5.19 | 4.64 | 4.34 | 1.48 | 2.98
ATCGAAAGGTCGAAGGTGAGTATGCCCACCCGAA | 4.46 | 3.31 | 0.253 | 2.87 | 0.664 | 4.64 | 4.16 | 5.05 | 2.9 | 3.81
TCATATAGGTAAACTGGTGAAAGTCCGTAAGTTA | 0.534 | 0.478 | 0.129 | 0.808 | -0.0343 | 1.05 | 0.842 | 2.31 | 3.92 | 3.07
CCTGCTAGGTCATGGTCAGCTATTCTACAGTATG | 3.41 | 2.49 | 0.199 | 1.79 | -0.409 | 3.28 | 2.34 | 2.63 | 0.534 | 1.64
CTCGAAAGGTCGGTTGAGGTGAGTGTACGGATAA | 2.54 | 2.08 | -0.0781 | 1.51 | -0.0633 | 2.67 | 0.33 | 1.27 | 0.405 | 0.48
GCTTACGGGTCAAAGCTTATAGCATGAATAGAAT | 6.25 | 3.79 | -0.13 | 3.78 | 0.156 | 5.7 | 4.76 | 5.32 | 2.66 | 4.08
CCTGCTAGGTCAATGGTCAGCTGAAGCAGCTCGC | 3.06 | 2.17 | -0.221 | 1.45 | -0.203 | 3.22 | 4.4 | 5.35 | 2.69 | 4.92
CCTTACGGGTCACTGACAGGTTATAGTATTTGGA | 5.25 | 4.01 | 0.456 | 3.4 | 0.163 | 4.95 | 4.75 | 4.34 | 1.8 | 2.96
